Activity calls are given as the source filed them. How the source made its calls: active means hit-call score of the fitted dose curve at least 0.9, where 1 is the maximum; inactive means score below 0.9.

This assay can be described thus: CCTE_Mundy_HCI_Cortical_Synap_Neur_Matur_CellBodySpotCount: CCTE's Synaptogenesis and Neurite Maturation Assay in rat cortical cells for Cell Body Spot Count, Mundy Lab (AID 2284223). The procedure: CCTE_Mundy_HCI_Cortical_Synap&Neurite_Matur is a multiplexed, cell-based-readout assay that uses rat primary cortical cells with measurements taken at 288.33 hours after chemical dosing in a microplate: 96-well plate.CCTE_Mundy_HCI_Cortical_Synap_Neur_Matur_CellBodySpotCount is one of eight components of the CCTE_Mundy_HCI_Cortical_Synap&Neurite_Matur assay. It measures synaptogenesis and neurite maturation related to number of cell body-associated synapses (synaptophysin puncta) per neuron using High Content Imaging of fluorescently labelled markers.[…] Using a type of morphology reporter, loss -of-signal activity can be used to understand developmental effects.
Cells are plated onto 96 well plates and allowed 2 hr for attachment to the substrate. At days in vitro (DIV) 5, Cytosine Arabinoside (AraC) is added to arrest glial cell growth. Chemicals are dosed and a media change is performed at DIV 7 of differentiation and is continued through DIV 12 when the experiment is terminated. Cells are fixed with […] and Hoechst Dye. Cells are stained using Millipore Mouse anti-MAP2MAB3418 (1:800) and Millipore Rabbit anti-Synaptophysinsc-1750 (1:250) primary antibodies and Alexa Fluor-488 goat anti-mouse and AlexaFluor-546 goat anti-rabbit secondary antibodies to label neuronal cell nuclei, synapses and neurites. A Cellomics ArrayScan VTi HCS Reader is used for automated image acquisition and analysis of neurite outgrowth.
In the case of `C[C@@H]1C[C@H]2[C@@H]3CCC4=CC(=O)C=C[C@]4(C)[C@@]3(F)[C@@H](O)C[C@]2(C)[C@@]1(O)C(=O)CO`, the outcome was inactive.

`Cc1c(O)cccc1C(=O)N[C@@H](CSc1ccccc1)[C@H](O)CN1C[C@H]2CCCC[C@H]2C[C@H]1C(=O)NC(C)(C)C`: the AC50 was 6.41 µM (active).

Regarding `CC1(C)S[C@@H]2[C@H](NC(=O)[C@H](N)c3ccccc3)C(=O)N2[C@H]1C(=O)O`, the compound was classed as inactive.

With `[Cl-].[Cl-].[NH2-].[NH2-].[Pt+4]`, the compound was classed as inactive.

Take `CNCCC(Oc1ccc(C(F)(F)F)cc1)c1ccccc1` (stereo unspecified): the outcome was inactive.

With `C[C@H](CS)C(=O)N1CCC[C@H]1C(=O)O`, the compound was called inactive.

Regarding `CN(C)CCC(c1ccc(Cl)cc1)c1ccccn1` (stereo unspecified), the outcome was inactive.

In the case of `CN(C)C(=O)C(CCN1CCC(O)(c2ccc(Cl)cc2)CC1)(c1ccccc1)c1ccccc1`, the AC50 was 16.9 µM (active).

Take `CC(C)(C)NCC(O)c1cc(O)cc(O)c1` (stereo unspecified): the compound was called inactive.

With `NC(N)=Nc1nc(CSCCC(N)=NS(N)(=O)=O)cs1`, the compound was classed as inactive.

Consider `CC1(C)S[C@@H]2[C@H](NC(=O)[C@H](N)c3ccc(O)cc3)C(=O)N2[C@H]1C(=O)O`, for which the compound was classed as inactive.

These data come from PubChem BioAssay (EPA / NIEHS).
